# Laboratory results as given in PMC7862700, “An all-to-all approach to the identification of sequence-specific readers for epigenetic DNA modifications on cytosine”.
# How the values were obtained:
# Test in all cases: DAPPL (digital affinity profiling via proximity ligation, sequencing); 10 mM Tris-HCl pH 7.5, 50 mM NaCl, 1 mM DTT, 4% glycerol, room temperature, 30 min; GST-TFs on glutathione beads, 16-mer random dsDNA library, 0.1% formaldehyde crosslink after washing; high values mean tight binding
# FEV = biological target: T1, FEV (Homo sapiens, UniProt Q99581 1-238); details: protein: recombinant; tags: N-terminal GST; dsDNA, one strand shown
# T1 sequence: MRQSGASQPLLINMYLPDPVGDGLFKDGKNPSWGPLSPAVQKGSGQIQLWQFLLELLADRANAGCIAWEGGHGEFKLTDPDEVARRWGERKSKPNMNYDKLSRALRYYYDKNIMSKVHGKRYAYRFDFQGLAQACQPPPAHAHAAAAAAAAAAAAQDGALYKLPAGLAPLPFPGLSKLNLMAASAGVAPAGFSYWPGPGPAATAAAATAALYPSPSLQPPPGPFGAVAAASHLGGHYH
# In short: (§1)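 Human transcription factors were made in yeast as GST fusions, captured on glutathione beads and barcoded with DNA. With a tag-only sample included, the pool was incubated with 200 nmole of a random double-stranded 16-mer DNA library in Tris/NaCl/DTT/glycerol buffer at room temperature for 30 min, then crosslinked with 0.1% formaldehyde after washing, ligated by proximity, amplified and sequenced. For binding signal, each hexamer's read frequency for a factor is divided by its frequency for the tag-only sample.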
# ETV5 = ETV5 (Homo sapiens, UniProt P41161 1-510); details: protein: recombinant; tags: N-terminal GST; dsDNA, one strand shown
# Sequence of ETV5 (P41161 whole entry): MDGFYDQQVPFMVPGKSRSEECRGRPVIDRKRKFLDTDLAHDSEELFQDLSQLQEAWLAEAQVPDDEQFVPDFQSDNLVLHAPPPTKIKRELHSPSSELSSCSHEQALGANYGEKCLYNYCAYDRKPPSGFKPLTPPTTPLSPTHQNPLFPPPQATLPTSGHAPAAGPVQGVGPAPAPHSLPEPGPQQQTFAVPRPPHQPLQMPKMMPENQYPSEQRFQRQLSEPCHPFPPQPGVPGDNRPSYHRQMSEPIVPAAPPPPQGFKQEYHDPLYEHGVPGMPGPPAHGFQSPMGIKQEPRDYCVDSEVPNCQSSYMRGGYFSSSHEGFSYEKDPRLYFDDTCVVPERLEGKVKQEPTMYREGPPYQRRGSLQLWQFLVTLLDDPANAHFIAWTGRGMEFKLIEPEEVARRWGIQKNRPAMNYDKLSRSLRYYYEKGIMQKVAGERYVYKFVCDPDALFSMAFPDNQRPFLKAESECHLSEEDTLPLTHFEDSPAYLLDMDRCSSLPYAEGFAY
# In short: as §1
# HSF1 = HSF1 (Homo sapiens, UniProt Q00613 1-529); details: protein: recombinant; tags: N-terminal GST; chain copies: 3; dsDNA, one strand shown
# Sequence of HSF1 (Q00613 whole entry): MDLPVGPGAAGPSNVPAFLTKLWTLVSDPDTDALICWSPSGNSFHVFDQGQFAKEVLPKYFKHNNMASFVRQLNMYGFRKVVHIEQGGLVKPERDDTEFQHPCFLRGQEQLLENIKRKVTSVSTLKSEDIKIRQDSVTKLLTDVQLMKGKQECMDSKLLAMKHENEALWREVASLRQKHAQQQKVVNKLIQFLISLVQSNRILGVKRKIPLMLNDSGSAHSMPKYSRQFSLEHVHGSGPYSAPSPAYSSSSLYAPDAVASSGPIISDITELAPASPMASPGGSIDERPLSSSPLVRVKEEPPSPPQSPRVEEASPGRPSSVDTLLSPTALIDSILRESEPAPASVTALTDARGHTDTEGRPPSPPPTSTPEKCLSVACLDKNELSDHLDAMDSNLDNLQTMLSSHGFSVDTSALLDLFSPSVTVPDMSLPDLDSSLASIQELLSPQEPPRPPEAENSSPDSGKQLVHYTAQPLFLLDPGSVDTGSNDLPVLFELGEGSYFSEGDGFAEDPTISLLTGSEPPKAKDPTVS
# In short: as §1
# SPIC = biological target: T2, SPIC (Homo sapiens, UniProt Q8N5J4 1-248); details: protein: recombinant; tags: N-terminal GST; dsDNA, one strand shown
# T2 sequence: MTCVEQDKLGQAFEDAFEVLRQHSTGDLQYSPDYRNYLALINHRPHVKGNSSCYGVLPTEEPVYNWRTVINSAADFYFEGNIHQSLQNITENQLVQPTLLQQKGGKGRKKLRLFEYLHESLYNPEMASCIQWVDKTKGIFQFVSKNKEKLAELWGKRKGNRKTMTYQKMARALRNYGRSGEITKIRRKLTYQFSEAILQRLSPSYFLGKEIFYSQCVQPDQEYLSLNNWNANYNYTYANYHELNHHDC
# In short: as §1
# ELF4 = ELF4 (Homo sapiens, UniProt Q99607 1-663); details: protein: recombinant; tags: N-terminal GST; dsDNA, one strand shown
# Sequence of ELF4 (Q99607 whole entry): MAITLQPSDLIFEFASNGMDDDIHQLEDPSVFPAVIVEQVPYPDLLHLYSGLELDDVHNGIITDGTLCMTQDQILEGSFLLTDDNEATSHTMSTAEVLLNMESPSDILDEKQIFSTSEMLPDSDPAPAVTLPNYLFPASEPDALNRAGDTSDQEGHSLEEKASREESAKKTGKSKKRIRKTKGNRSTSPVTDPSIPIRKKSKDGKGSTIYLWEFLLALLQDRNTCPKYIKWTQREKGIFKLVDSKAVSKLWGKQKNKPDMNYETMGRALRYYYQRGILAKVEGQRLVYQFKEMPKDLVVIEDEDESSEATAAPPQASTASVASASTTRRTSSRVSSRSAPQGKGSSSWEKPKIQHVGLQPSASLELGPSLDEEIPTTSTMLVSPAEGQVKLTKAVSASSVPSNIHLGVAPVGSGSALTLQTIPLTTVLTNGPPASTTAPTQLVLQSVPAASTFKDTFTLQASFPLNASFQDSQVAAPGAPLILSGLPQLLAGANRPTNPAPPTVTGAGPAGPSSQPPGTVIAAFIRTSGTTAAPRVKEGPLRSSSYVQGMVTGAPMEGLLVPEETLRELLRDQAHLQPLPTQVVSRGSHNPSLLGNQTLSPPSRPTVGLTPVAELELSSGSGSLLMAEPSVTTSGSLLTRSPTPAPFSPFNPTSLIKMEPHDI
# In short: as §1
# ELK4 = biological target: T3, ELK4 (Homo sapiens, UniProt P28324-2 1-405); details: protein: recombinant; tags: N-terminal GST; dsDNA, one strand shown
# T3 sequence: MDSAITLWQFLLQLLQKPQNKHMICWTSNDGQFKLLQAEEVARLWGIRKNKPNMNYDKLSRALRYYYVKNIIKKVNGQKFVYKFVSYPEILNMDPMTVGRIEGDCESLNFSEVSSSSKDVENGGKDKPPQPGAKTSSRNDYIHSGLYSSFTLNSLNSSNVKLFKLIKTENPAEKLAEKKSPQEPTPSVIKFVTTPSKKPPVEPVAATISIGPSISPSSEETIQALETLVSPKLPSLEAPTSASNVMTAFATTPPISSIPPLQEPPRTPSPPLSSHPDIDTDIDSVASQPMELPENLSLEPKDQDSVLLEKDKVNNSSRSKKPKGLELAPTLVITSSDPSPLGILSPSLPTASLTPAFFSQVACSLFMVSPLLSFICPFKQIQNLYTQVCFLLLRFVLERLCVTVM
# In short: as §1
# ETV2 = biological target: T4, ETV2 (Homo sapiens, UniProt O00321 1-342); details: protein: recombinant; tags: N-terminal GST; dsDNA, one strand shown
# T4 sequence: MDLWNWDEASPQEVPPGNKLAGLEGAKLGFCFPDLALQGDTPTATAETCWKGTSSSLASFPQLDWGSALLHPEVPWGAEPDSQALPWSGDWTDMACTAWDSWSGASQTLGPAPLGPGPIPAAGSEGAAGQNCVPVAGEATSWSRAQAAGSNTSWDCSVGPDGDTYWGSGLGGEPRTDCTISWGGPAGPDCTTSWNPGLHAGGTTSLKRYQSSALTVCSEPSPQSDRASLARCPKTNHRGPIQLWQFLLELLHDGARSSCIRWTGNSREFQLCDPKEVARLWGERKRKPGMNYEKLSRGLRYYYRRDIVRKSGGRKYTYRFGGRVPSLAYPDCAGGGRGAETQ
# In short: as §1
# ELF3 = biological target: T5, ELF3 (Homo sapiens, UniProt P78545 1-371); details: protein: recombinant; tags: N-terminal GST; dsDNA, one strand shown
# T5 sequence: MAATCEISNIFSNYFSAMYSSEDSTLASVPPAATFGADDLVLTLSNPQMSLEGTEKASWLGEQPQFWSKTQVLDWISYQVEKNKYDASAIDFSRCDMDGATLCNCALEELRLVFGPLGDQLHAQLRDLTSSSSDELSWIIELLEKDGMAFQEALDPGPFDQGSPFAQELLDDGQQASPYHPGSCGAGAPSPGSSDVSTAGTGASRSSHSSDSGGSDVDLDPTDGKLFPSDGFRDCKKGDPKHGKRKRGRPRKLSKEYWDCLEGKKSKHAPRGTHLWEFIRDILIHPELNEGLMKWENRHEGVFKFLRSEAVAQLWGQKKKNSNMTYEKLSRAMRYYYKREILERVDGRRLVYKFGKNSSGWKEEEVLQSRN
# In short: as §1
# CRX = CRX (Homo sapiens, UniProt O43186 1-299); details: protein: recombinant; tags: N-terminal GST; dsDNA, one strand shown
# Sequence of CRX (O43186 whole entry): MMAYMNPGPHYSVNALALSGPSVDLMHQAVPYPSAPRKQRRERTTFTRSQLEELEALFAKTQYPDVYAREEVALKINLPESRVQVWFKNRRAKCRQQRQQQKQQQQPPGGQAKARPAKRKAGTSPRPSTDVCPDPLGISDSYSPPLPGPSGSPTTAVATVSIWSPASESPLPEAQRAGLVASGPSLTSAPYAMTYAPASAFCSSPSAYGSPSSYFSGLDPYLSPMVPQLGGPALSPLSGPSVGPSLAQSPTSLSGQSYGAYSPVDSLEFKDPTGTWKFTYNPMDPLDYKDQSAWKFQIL
# In short: as §1
# ETV1 = ETV1 (Homo sapiens, UniProt P50549 1-477); details: protein: recombinant; tags: N-terminal GST; dsDNA, one strand shown
# Sequence of ETV1 (P50549 whole entry): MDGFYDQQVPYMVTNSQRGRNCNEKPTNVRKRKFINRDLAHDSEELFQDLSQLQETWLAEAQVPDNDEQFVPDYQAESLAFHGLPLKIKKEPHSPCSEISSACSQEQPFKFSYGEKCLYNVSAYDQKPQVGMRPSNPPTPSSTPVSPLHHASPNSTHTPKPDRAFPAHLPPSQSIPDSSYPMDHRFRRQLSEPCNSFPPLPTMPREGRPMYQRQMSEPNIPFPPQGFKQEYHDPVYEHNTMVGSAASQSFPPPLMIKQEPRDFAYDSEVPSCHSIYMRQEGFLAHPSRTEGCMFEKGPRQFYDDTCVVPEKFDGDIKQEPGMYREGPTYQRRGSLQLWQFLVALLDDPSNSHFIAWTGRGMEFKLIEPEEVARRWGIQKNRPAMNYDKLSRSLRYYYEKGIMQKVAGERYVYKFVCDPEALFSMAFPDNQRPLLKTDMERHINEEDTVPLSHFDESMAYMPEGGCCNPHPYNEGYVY
# In short: as §1
# ERF = biological target: T6, ERF (Homo sapiens, UniProt P50548 1-548); details: protein: recombinant; tags: N-terminal GST; dsDNA, one strand shown
# T6 sequence: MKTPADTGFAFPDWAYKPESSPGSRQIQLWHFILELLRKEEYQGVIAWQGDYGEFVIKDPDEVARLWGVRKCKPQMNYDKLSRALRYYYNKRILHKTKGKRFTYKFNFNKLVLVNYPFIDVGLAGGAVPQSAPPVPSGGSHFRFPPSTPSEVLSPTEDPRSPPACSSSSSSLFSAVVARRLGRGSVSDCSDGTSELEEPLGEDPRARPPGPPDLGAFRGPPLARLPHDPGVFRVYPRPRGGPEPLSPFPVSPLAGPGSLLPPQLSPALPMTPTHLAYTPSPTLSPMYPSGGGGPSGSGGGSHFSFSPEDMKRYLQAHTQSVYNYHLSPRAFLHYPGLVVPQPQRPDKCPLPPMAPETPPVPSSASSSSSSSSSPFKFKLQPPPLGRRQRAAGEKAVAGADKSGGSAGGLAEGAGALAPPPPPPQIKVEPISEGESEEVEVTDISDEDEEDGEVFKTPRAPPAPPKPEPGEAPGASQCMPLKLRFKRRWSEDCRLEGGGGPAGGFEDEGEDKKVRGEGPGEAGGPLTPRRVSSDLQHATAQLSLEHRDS
# In short: as §1
# ETV3L = biological target: T7, ETV3L (Homo sapiens, UniProt Q6ZN32 1-361); details: protein: recombinant; tags: N-terminal GST; dsDNA, one strand shown
# T7 sequence: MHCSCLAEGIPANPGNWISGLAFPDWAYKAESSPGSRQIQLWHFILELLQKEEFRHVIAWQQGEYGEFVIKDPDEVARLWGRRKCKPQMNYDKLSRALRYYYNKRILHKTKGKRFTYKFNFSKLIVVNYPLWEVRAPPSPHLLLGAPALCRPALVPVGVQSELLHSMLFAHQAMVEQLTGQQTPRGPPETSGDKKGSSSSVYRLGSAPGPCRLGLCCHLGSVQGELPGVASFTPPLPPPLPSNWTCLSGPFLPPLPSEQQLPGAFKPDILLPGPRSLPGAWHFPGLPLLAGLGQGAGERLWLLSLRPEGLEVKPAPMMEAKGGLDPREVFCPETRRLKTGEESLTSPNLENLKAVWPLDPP
# In short: as §1
# ETS2 = biological target: T8, ETS2 (Homo sapiens, UniProt P15036 1-469); details: protein: recombinant; tags: N-terminal GST; dsDNA, one strand shown
# T8 sequence: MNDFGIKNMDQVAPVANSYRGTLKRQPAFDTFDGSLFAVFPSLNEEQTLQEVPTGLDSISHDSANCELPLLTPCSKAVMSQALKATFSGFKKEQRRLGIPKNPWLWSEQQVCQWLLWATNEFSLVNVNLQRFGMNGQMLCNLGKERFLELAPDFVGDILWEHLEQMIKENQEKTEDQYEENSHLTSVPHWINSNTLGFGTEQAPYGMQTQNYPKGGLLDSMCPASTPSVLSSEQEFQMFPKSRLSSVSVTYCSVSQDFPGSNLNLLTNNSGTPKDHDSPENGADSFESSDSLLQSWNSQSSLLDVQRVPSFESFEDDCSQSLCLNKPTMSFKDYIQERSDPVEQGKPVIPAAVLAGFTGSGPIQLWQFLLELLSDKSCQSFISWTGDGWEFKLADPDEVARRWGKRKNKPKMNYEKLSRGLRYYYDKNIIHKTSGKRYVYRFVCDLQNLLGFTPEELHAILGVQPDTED
# In short: as §1
# SPDEF = biological target: T9, SPDEF (Homo sapiens, UniProt O95238 1-335); details: protein: recombinant; tags: N-terminal GST; dsDNA, one strand shown
# T9 sequence: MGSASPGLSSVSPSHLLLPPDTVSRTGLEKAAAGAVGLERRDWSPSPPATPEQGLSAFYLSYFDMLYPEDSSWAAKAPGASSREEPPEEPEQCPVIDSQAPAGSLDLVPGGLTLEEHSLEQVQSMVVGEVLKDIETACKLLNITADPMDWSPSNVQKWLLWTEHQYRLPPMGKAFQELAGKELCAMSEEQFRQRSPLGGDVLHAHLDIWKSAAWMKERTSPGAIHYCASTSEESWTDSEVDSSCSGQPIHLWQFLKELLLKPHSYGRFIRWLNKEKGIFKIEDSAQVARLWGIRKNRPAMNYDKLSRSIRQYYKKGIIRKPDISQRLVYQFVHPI
# In short: as §1
# ETV7 = biological target: T10, ETV7 (Homo sapiens, UniProt Q9Y603 1-341); details: protein: recombinant; tags: N-terminal GST; dsDNA, one strand shown
# T10 sequence: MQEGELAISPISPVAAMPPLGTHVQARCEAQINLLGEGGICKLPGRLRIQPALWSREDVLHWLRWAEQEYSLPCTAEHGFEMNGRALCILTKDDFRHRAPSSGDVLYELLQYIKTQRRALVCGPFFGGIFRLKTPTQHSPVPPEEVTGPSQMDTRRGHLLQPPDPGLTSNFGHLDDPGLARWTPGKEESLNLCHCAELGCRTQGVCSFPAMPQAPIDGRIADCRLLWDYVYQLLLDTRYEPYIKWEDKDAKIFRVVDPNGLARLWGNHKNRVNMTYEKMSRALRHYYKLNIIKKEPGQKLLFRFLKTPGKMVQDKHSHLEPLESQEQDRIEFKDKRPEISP
# In short: as §1
# ELF5 = biological target: T11, ELF5 (Homo sapiens, UniProt Q9UKW6-2 1-255); details: protein: recombinant; tags: N-terminal GST; dsDNA, one strand shown
# T11 sequence: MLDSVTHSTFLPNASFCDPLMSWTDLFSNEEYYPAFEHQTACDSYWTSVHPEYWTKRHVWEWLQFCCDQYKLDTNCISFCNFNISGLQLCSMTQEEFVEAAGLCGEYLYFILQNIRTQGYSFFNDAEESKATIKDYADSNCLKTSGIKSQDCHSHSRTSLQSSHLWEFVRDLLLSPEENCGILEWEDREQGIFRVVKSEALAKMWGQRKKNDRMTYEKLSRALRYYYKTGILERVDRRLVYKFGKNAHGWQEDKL
# In short: as §1
# ETV3 = biological target: T12, ETV3 (Homo sapiens, UniProt P41162-2 1-143); details: protein: recombinant; tags: N-terminal GST; dsDNA, one strand shown
# T12 sequence: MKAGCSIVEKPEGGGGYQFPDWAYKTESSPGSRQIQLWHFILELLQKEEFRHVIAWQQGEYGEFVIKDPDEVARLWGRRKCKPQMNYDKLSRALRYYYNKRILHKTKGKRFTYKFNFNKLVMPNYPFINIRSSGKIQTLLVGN
# In short: as §1
# ETV6 = ETV6 (Homo sapiens, UniProt P41212 1-452); details: protein: recombinant; tags: N-terminal GST; dsDNA, one strand shown
# Sequence of ETV6 (P41212 whole entry): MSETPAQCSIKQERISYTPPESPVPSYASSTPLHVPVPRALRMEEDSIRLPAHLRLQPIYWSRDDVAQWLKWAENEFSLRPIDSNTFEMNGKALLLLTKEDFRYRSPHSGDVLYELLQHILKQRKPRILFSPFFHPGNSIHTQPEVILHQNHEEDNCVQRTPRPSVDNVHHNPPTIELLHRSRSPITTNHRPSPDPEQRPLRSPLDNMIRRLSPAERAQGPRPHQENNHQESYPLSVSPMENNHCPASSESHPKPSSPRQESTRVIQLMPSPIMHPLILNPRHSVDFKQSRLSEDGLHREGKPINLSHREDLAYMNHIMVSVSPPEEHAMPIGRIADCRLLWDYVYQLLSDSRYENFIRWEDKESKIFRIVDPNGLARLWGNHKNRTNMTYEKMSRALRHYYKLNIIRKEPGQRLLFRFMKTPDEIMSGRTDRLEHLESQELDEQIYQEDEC
# In short: as §1
sequence,measurement,setting,value
TTATGA,binding signal,FEV,"1.07 fold enrichment (6-mer frequency, TF over GST control)"
same,binding signal,ETV5,"1.16 fold enrichment (6-mer frequency, TF over GST control)"
same,binding signal,HSF1,"1.45 fold enrichment (6-mer frequency, TF over GST control)"
same,binding signal,SPIC,"1.26 fold enrichment (6-mer frequency, TF over GST control)"
same,binding signal,ELF4,"1.05 fold enrichment (6-mer frequency, TF over GST control)"
same,binding signal,ELK4,"1.07 fold enrichment (6-mer frequency, TF over GST control)"
same,binding signal,ETV2,"1.09 fold enrichment (6-mer frequency, TF over GST control)"
same,binding signal,ELF3,"1.31 fold enrichment (6-mer frequency, TF over GST control)"
same,binding signal,CRX,"1.99 fold enrichment (6-mer frequency, TF over GST control)"
same,binding signal,ETV1,"1.17 fold enrichment (6-mer frequency, TF over GST control)"
same,binding signal,ERF,"1.23 fold enrichment (6-mer frequency, TF over GST control)"
same,binding signal,ETV3L,"1.22 fold enrichment (6-mer frequency, TF over GST control)"
same,binding signal,ETS2,"1.13 fold enrichment (6-mer frequency, TF over GST control)"
same,binding signal,SPDEF,"1.13 fold enrichment (6-mer frequency, TF over GST control)"
same,binding signal,ETV7,"1.12 fold enrichment (6-mer frequency, TF over GST control)"
same,binding signal,ELF5,"1.09 fold enrichment (6-mer frequency, TF over GST control)"
same,binding signal,ETV3,"1.21 fold enrichment (6-mer frequency, TF over GST control)"
same,binding signal,ETV6,"1.19 fold enrichment (6-mer frequency, TF over GST control)"
